Measured values as given in PubChem BioAssay AID624330 (Southern Research Specialized Biocontainment Screening …, 2012).
Out of some 340,000 compounds screened, about 2,100 (0.62%) were called active.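 The calls were made as follows: active = first-screen hits whose inhibition reached a set limit at any dose in the follow-up dose series; inconclusive = inhibition above the set first-screen limit but never retested; inactive = the rest.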 Only a sample is shown. Results with a measured potency or affinity are listed apart.

target: Rac GTPase-activating protein 1 (Homo sapiens) (UniProt Q9H0H5); assay: MgcRacGAP GTPase-activating activity inhibitors, confirmation, biochemical, ADP Hunter fluorescence, primary and confirmatory (AID 624330); settings: MgcRacGAP-stimulated Rac1 GTP hydrolysis, at 30 µM, stronger effect = higher value, GST-tagged Rac1 F28L mutant substrate;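 also: fluorescence reports GDP produced by GAP-driven GTP hydrolysis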
Sequence (Q9H0H5 whole entry, looked up): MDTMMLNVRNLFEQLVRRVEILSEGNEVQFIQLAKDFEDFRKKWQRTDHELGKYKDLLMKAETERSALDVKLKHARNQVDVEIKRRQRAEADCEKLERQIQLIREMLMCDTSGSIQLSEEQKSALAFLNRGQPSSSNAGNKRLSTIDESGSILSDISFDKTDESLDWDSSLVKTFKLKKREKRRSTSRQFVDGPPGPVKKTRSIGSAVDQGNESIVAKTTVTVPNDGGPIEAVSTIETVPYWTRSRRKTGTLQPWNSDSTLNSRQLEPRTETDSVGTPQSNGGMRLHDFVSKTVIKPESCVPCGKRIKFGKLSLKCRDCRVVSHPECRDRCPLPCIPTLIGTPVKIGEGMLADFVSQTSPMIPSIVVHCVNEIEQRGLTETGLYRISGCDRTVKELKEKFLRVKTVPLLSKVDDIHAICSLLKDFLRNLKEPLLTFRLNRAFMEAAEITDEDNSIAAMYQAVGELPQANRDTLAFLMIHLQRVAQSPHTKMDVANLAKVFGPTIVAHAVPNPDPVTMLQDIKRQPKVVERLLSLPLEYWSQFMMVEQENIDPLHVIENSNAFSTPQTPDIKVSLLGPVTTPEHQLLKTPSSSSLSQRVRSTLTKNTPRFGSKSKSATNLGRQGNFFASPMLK

inhibition, inactive:
COc1ccc(N2CCN(C(=O)COC(=O)Cc3ccc(F)cc3)CC2)cc1 17.9%
C[C@@H]1CN([C@H](C)CO)C(=O)CCCn2nncc2CO[C@H]1CN(C)Cc1ccc(O)cc1 7.18%
Cn1c(SCC(=O)N2CCOCC2)nnc1-c1ccco1 -0.83%
O=C(c1cc(-c2ccco2)on1)N1CCOCC1 2.62%
Cc1cccc(N2C(=O)C(O)=C(C(=O)c3cccs3)C2c2ccc(F)cc2)n1 (centres undefined) 11.6%
CC1CCN(CC(=O)Nc2cc(C(F)(F)F)ccc2Cl)CC1 6.71%
O=C(CC(=O)c1ccccc1)Nc1cc(C(F)(F)F)ccc1Cl -0.8%
COc1ccc(OC)c(NC(=O)CC2(CC(=O)O)CCCC2)c1 5.41%
O=C(Nc1cccc(-n2cnnn2)c1)c1cc2ccccc2o1 0.98%
CC(=O)Nc1ccc(-c2csc(NCc3ccccc3)n2)cc1 8.92%
CC(=O)Nc1cccc(-c2csc(NCc3ccco3)n2)c1 15.4%
N/C(=N\OC(=O)c1ccco1)c1cccc([N+](=O)[O-])c1 6.07%
CCn1cc(Cl)c(C(=O)Nc2nccs2)n1 1.45%
C=C(C)CSc1nnc(-c2ccc(OC)cc2)n1N 5.76%
O=C(Nc1ccccc1C(=O)N/N=C/c1ccncc1)c1ccccc1 9.96%
O=C(O)c1ccc(C=NNC(=O)c2ccccc2NS(=O)(=O)c2cccs2)cc1 7.04%
O=C(Nc1ccccc1C(=O)N/N=C/c1ccco1)c1ccccc1 7.26%
O=C(NN=Cc1ccc(F)cc1)c1ccccc1NS(=O)(=O)c1cccs1 5.29%
O=C(N/N=C/c1ccc(C(F)(F)F)cc1)c1ccc(O)cc1 8.28%
CC(C)(C)c1cc(C(=O)N/N=C/c2ccccc2O)n(-c2ccccc2)n1 2.15%
CC(C)(C)c1cc(C(=O)N/N=C/c2ccc(F)cc2)n(-c2ccccc2)n1 6.73%
O=C(N/N=C/c1cccc(C(F)(F)F)c1)c1ccc(O)cc1 6.36%
O=C(CSc1nnc(C2CC2)n1-c1ccccc1)NC1CCS(=O)(=O)C1 (centres undefined) -2.5%
CCOC(=O)c1cc(C)nn1-c1nc(Cl)cc(OC)n1 5.27%
COC(=O)c1ccccc1NC(=O)Oc1ccc(C(C)C)cc1 8.33%
Cc1ccc(NS(=O)(=O)c2ccc(-n3cccn3)cc2)nc1 4.91%
COc1ccc(S(=O)(=O)N2CCCCC2)cc1NC(=O)C1CSC2(C)CCC(=O)N12 (centres undefined) 5.04%
CC(C)(C)C(=O)NC(=S)NNC(=O)C(c1ccccc1)c1ccccc1 6.5%
O=C(O)CC/C(=N/NC(=O)CNC(=O)c1ccc2c(c1)OCCO2)c1ccccc1 3.51%
CCOC(=O)C(=O)Nc1cccc(C(=O)OCC)c1 -6.93%
COc1ccc(C=NNC(=O)c2ccccc2NS(=O)(=O)c2cccs2)cc1O 12.1%
COc1ccccc1/C=N/NC(=O)C(NC(=O)c1ccccc1)=C(C)C 4.44%
COc1ccc(/C=N/NC(=O)Nc2cccc3nsnc23)cc1 -1.96%
O=C(NN=Cc1c(F)cccc1F)c1ccccc1NS(=O)(=O)c1cccs1 3.9%
O=C(NN=Cc1cc(Br)c(O)c(Br)c1)c1ccccc1NS(=O)(=O)c1cccs1 15.4%
COc1ccc(/C=N/NC(=O)Nc2cccc3nsnc23)cc1OC 6.64%
CC(NC(=O)c1ccccc1)C(=O)N/N=C/c1ccc(O)cc1 (centres undefined) 27%
COc1cc(C=NNC(=O)c2ccccc2NS(=O)(=O)c2cccs2)cc(OC)c1O 9.93%
COc1ccc(-c2cc(-c3ccccc3)nc(N3CCCC3)n2)cc1OC 3.15%
Cc1cc(C)c(C)c(S(=O)(=O)NCCCN2CCCC2=O)c1C 5.47%
CC(C)(C)c1ccc(N2C(=O)CC(c3ccccc3)C2=O)cc1 (centres undefined) 4.86%
Cc1nc(N2CCN(C(=O)c3ccco3)CC2)c(C#N)c2c1CCCC2 5.84%
Cc1cc(C)cc(C(=O)N2CCN(Cc3ccc4c(c3)OCO4)CC2)c1 0.95%
COc1cc(OC)cc(C(=O)N2CCN(Cc3ccccc3C(F)(F)F)CC2)c1 11.6%
COc1cccc(C(=O)N2CCN(Cc3ccccc3Br)CC2)c1 21.5%
CCOC(=O)N1CCN(Cc2ccc3c(c2)OCO3)CC1 11.9%
CCOCC(=O)N1CCN(Cc2ccc3c(c2)OCO3)CC1 -16%
COc1cccc(C(=O)N2CCN(Cc3ccc4c(c3)OCO4)CC2)c1OC 9.39%
COc1cc(C(=O)N2CCN(Cc3ccc4c(c3)OCO4)CC2)cc(OC)c1OC 13.3%
COc1ccccc1C(=O)N1CCN(Cc2ccc3c(c2)OCO3)CC1 2.13%
Cc1ccccc1NC(=O)N1CCCC1C(=O)NCc1cccs1 (centres undefined) 11.4%
CC(=O)Nc1ccc(CN2CCc3c([nH]c4ccccc34)C2C(C)(C)C)cc1 (centres undefined) 6.78%
CCCc1n[nH]c2c1/C(=N/O)CC(c1ccccc1)C2 (centres undefined) 12.8%
COc1cc(C)c(S(=O)(=O)N2CCCC2)cc1C 4.75%
CN(Cc1ccccc1)C(=O)COC(=O)c1ccc(S(=O)(=O)N(C)C)cc1 9.46%
O=C1C=C(c2ccccc2)C(O)(c2ccccc2)C1 (centres undefined) 4.42%
CC1CN(C(=O)CS(=O)(=O)Cc2ccc(Cl)cc2)CC(C)O1 (centres undefined) 6.85%
O=C(/C=C/Nc1ccc(F)cc1)c1ccc(Oc2ncccn2)cc1 10.5%
CCCCNS(=O)(=O)c1ccc2nc(SCC(=O)Nc3sccc3C#N)[nH]c2c1 4.59%
COC(=O)C1CCN(C(=O)Cc2ccc(OC)c(OC)c2)CC1 -0.01%
O=C(Cc1cccs1)Nc1nnc(Cc2ccccc2)s1 22.3%
COc1ccc(Cc2nnc(NC(=O)Cc3cccs3)s2)cc1OC 4.75%
CC1=NNC(=O)C1CC(=O)N/N=C(\C)c1cccs1 (centres undefined) 3.05%
O=C(CCN1C(=O)c2cccc3cccc(c23)C1=O)Nc1ccccc1 2.77%
C=CCN1C(=O)CSC1=Nc1ccc(C(=O)O)cc1 6.53%
COc1ccc(N=C2SCC(=O)N2c2ccc(OC)cc2)cc1 -0.28%
CN1C(=O)CSC1=Nc1ccc(F)cc1 4.45%
C=CCN1C(=O)CSC1=Nc1cccc(O)c1 3.76%
O=C(NCCN1C(=O)S/C(=C\c2ccccc2Cl)C1=O)C1=COCCO1 3.87%
COc1cc2c(cc1OC)C(C)N(C(=S)Nc1ccccc1)CC2 (centres undefined) 7.46%
NC(c1ccncc1)c1ccc(Cl)cc1 (centres undefined) 13.9%
O=C(O)c1cccc(N2CCCC2)c1 15.6%
COC(=O)c1cccc(N2CCCC2=O)c1 9.18%
O=C(O)c1cccc(N2CCCC2=O)c1 5.07%
COC(=O)c1cccc(N2C(=O)c3ccccc3S2(=O)=O)c1 0.68%
CCCN(CCC)Cc1c(C(=O)N/N=C/CCc2ccccc2)nnn1-c1nonc1N 11.3%
Nc1ncc2c(n1)CCN(c1ccc([N+](=O)[O-])cc1)C2 7.74%
CC[C@H](C)[C@@H](C(=O)N1CCNCC1)n1cc([C@@H](N)CC(C)C)nn1 0.32%
Cc1ccsc1/C=N/NC(=O)Nc1ccccc1 1.94%
O=C(O)c1cccc(N/N=C/c2cn(-c3ccccc3)nc2-c2cccs2)c1 3.09%
O=C(O)c1cccc(N/N=C/c2cccc3ccccc23)c1 8.13%
CC(C)(C)c1ccc(/C=N/Nc2cccc(C(=O)O)c2)cc1 6.23%
O=C(O)c1cccc(N/N=C/c2ccc(-c3ccccc3)cc2)c1 -7.28%
CN(C)c1ccc(/C=N/Nc2cccc(C(=O)O)c2)cc1 -3.06%
Cc1ccc(NC(=O)CN2C(=O)NC3(CCc4ccccc43)C2=O)cc1 (centres undefined) -6.82%
CC(=O)c1ccc(NC(=O)CN2C(=O)NC3(CCc4ccccc43)C2=O)cc1 (centres undefined) 1.63%
CCOc1cccc(NC(=O)c2ccc(S(=O)(=O)N3CCCC3)cc2)c1 3.15%
O=S(=O)(c1ccccc1)c1nc(-c2ccco2)oc1NCCCN1CCOCC1 8.7%
O=C(/C=C/c1ccc(Cl)cc1Cl)Nc1cccc(S(=O)(=O)NC2=NCCCCC2)c1 5.67%
Nc1cc(Cl)ccc1Oc1ccc(Cl)cc1 0.58%
Nc1cc(Cl)ccc1Oc1ccccc1 11.6%
COc1ccc(C(=O)COC(=O)CNC(=O)c2ccccc2)cc1F 4.02%
CCOC(=O)c1cnc(SCC(=O)Nc2cc(OC)ccc2OC)nc1N 3.73%
CSCCC(NC(=O)c1ccccc1Cl)C(=O)NCc1ccncc1 (centres undefined) 6.71%
CC1CCCN(CCCOc2ccccc2-c2ccccc2)C1 (centres undefined) 18.1%
CC1CCCN(CCOc2ccc(Br)cc2)C1 (centres undefined) 12%
O=C(/C=C/c1ccco1)NCC1CCCO1 (centres undefined) 19.1%
CC(C)(C)C(=O)Cn1c(=O)n(-c2ccc(F)cc2F)c(=O)c2sccc21 13.1%
CNC(=S)N1N=C(c2ccc(C)cc2)CC1c1ccc(OC)c(OC)c1 (centres undefined) 2.99%
